# Laboratory results reported in PubChem BioAssay (Tox21).
# Inconclusive results are not listed. Where a call stands in place of a potency, no number is given. Unmarked numbers belong to inactive results. Activity calls are given as the source filed them. Calls follow the shape of the dose curve; as a rule, active = well fitted curve in the direction sought with a large enough effect in the repeat runs; inconclusive = weak or mixed curves; inactive = no such curve, though single readings can be large; an effect the other way counts as inactive or inconclusive.
# Legend:
# [1] = target: Nuclear receptor subfamily 1 group I member 2 (Rattus norvegicus) (UniProt Q9R1A7); test: Rat pregnane X receptor (rPXR) activation by small molecules, qHTS assay (AID 1346983); settings: rPXR luciferase reporter cells, One-Glo luminescence, 24 h; max activation: active compounds read high; also: nearly all actives have a fitted effect of over 20% in size; also: potency is read from the fitted curve at half-maximal effect
# Procedure, shortened: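 Cell-based rPXR luciferase reporter assay, 2,000 cells per well, rested 5hr at 37 C before compound addition in DMSO, then 24 hr at 37 C. One-Glo reagent was added and luminescence read after 30 min at room temperature.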
# [2] = target: Voltage-gated inwardly rectifying potassium channel KCNH2 (Homo sapiens) (UniProt Q12809); test: Human Ether-a-go-go-Related Gene (hERG) channel small molecule antagonists: fluorescence cell-based qHTS assay (AID 1671200);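 also: hERG-expressing U2OS cells given a thallium stimulus after FluxOR II dye loading; series mostly up to about 77 µM; nearly all actives have a fitted effect of over 50% in size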
# Procedure, shortened: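 Fluorescence at 540 nm emission (480 nm excitation) was recorded kinetically for 2 min at 1-second intervals once the thallium-containing stimulus reached cells previously loaded with FluxOR II dye.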
# [3] = target: Nuclear receptor subfamily 1 group I member 2 (Homo sapiens) (UniProt O75469); test: Human pregnane X receptor (PXR) small molecule agonists, qHTS assay (AID 1346982); also: nearly all actives have a fitted effect of over 35% in size; also: potency is read from the fitted curve at half-maximal effect
# Procedure, shortened: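 Reporter HepG2 cells expressing PXR-Luc are cultured in charcoal-stripped FBS (5%), treated with compounds for 24 hr at 37 C, and assayed by ONE-Glo luminescence after 30 min at room temperature.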
# [4] = target: Cytochrome P450 2C19 (Homo sapiens) (UniProt P33261); test: Cytochrome P450 Family 2 Subfamily C Member 19 (CYP2C19) small molecule antagonists: luciferase reporter qHTS assay (AID 1671197); also: nearly all actives have a fitted effect of over 65% in size; also: potency is read from the fitted curve at half-maximal effect; as to activity change, negative = inhibition: series mostly up to about 120 µM
# Procedure, shortened: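 Luminescent readout of CYP2C19 activity: luciferin product detected 20 min after adding detection reagent. Before that, compound and enzyme-substrate mix preincubated 10 min at room temperature; NADPH-regenerating system started a 1 h, 37C reaction. Ketoconazole as positive control.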
# [5] = target: Cytochrome P450 3A4 (Homo sapiens) (UniProt P08684); test: Cytochrome P450 Family 3 Subfamily A Member 4 (CYP3A4) small molecule antagonists: luciferase reporter qHTS assay (AID 1671201); also: nearly all actives have a fitted effect of over 50% in size; also: potency is read from the fitted curve at half-maximal effect; as to activity change, negative = inhibition: series mostly up to about 120 µM
# Procedure, shortened: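 qHTS, 1536-well. CYP3A4 + proluciferin substrate, cpd 10 min RT → NADPH regen 1 h RT → detection reagent 20 min → luminescence (RLU). Ketoconazole positive control.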
# [6] = target: Cytochrome P450 2D6 (Homo sapiens) (UniProt P10635); test: Cytochrome P450 Family 2 Subfamily D Member 6 (CYP2D6) small molecule antagonists: luciferase reporter qHTS assay (AID 1671196); also: nearly all actives have a fitted effect of over 50% in size; also: potency is read from the fitted curve at half-maximal effect; as to activity change, negative = inhibition: series mostly up to about 120 µM
# Procedure, shortened: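 Test chemicals meet CYP2D6 plus proluciferin substrate (10 min, RT); NADPH regenerating solution then drives turnover for 1 h. Detection reagent halts the reaction; luminescence measured after 20 min.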
# [7] = target: Cytochrome P450 2C9 (Homo sapiens) (UniProt P11712); test: Cytochrome P450 Family 2 Subfamily C Member 9 (CYP2C9) small molecule antagonists: luciferase reporter qHTS assay (AID 1671198); also: nearly all actives have a fitted effect of over 50% in size; also: potency is read from the fitted curve at half-maximal effect; as to activity change, negative = inhibition: series mostly up to about 120 µM
# Procedure, shortened: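 CYP2C9 activity was measured with a P450-Glo proluciferin substrate. Enzyme–substrate mix was held with compound for 10 min at room temperature, then NADPH regeneration solution was added for 1 h at 37C. Luciferin product was read as luminescence.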
# [8] = target: Cytochrome P450 1A2 (Homo sapiens) (UniProt P05177); test: Cytochrome P450 Family 1 Subfamily A Member 2 (CYP1A2) small molecule antagonists: luciferase reporter qHTS assay (AID 1671199); also: nearly all actives have a fitted effect of over 50% in size; also: potency is read from the fitted curve at half-maximal effect; as to activity change, negative = inhibition: series mostly up to about 120 µM
# Procedure, shortened: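 Steps: enzyme-substrate mix dispensed; test compounds and furafylline control pinned in; 10 min room temperature; NADPH regeneration solution added, 1 h; reaction stopped with luciferin detection reagent; luminescence read after 20 min.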
# [9] = target: Nuclear receptor subfamily 1 group I member 2 (Homo sapiens) (UniProt O75469); test: Human pregnane X receptor (PXR) activation by small molecules, qHTS assay (AID 1346985); also: nearly all actives have a fitted effect of over 40% in size
# Procedure, shortened: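 DPX-2 cells (HepG2 co-transfected with a PXR response element and a CYP3A4-promoter luciferase construct) were seeded at 2,000 per well, rested 5 hr at 37C, then exposed to DMSO-dissolved compounds for 24 hr. Activation was read as luciferase luminescence.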
# [10] = target: Nuclear receptor subfamily 1 group I member 2 (Homo sapiens) (UniProt O75469); test: CYP3A4 induction through human pregnane X receptor (PXR) by small molecules, qHTS assay (AID 1346984); also: nearly all actives have a fitted effect of over 40% in size
# Procedure, shortened: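 Induction measured in HepG2-based DPX-2 cells co-expressing human PXR and a CYP3A4 promoter-driven luciferase. After a 24-hour compound exposure, cells received CYP3A4 luciferin substrate at 3uM final for 3 hours, and light output was then recorded.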
# Voltage-gated inwardly rectifying potassium channel KCNH2 (Homo sapiens), sequence (Q12809 whole entry, looked up): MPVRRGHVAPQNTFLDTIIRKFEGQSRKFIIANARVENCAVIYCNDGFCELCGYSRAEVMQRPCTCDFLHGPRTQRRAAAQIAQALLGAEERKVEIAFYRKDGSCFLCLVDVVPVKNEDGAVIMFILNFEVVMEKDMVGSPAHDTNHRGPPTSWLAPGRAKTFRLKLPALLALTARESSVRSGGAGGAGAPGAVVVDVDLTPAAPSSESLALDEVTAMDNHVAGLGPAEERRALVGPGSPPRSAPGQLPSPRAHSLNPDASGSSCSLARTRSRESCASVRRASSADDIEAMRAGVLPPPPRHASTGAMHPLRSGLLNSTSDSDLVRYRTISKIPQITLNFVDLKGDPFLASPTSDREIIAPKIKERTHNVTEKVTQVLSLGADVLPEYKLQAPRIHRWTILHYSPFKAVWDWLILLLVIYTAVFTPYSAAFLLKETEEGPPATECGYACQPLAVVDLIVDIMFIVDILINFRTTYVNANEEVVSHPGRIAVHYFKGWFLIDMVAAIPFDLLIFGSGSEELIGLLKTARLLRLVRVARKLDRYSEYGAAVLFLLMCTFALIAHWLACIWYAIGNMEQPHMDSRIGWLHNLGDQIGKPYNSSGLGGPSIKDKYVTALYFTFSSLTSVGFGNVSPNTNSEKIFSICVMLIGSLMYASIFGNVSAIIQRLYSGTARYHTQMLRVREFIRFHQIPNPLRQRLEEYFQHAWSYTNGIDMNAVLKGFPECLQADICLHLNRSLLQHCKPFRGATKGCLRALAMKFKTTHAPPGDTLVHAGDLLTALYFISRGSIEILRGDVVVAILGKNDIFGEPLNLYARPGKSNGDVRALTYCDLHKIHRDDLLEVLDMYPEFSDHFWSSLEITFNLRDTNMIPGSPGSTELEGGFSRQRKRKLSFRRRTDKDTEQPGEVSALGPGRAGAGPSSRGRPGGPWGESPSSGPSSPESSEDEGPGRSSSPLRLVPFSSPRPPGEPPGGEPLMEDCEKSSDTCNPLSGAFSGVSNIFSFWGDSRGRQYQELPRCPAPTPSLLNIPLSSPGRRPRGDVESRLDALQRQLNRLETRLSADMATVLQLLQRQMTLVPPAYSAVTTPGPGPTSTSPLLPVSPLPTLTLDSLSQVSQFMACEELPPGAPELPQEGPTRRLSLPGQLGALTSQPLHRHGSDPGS
# Cytochrome P450 2C9 (Homo sapiens), sequence (P11712 whole entry, looked up): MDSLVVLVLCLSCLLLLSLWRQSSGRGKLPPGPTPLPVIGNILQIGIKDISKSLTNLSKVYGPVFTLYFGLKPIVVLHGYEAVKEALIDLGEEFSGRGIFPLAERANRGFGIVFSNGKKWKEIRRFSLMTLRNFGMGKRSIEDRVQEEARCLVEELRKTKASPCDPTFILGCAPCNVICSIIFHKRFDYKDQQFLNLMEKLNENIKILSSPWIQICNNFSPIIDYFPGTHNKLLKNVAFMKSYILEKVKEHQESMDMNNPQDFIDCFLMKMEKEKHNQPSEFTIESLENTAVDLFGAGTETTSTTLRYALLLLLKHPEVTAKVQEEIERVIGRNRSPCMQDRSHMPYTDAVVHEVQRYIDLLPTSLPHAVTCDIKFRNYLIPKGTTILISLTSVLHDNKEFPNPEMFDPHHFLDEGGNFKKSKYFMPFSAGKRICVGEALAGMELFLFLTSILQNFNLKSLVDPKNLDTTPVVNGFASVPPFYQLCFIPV
# Nuclear receptor subfamily 1 group I member 2 (Rattus norvegicus), sequence (Q9R1A7 whole entry, looked up): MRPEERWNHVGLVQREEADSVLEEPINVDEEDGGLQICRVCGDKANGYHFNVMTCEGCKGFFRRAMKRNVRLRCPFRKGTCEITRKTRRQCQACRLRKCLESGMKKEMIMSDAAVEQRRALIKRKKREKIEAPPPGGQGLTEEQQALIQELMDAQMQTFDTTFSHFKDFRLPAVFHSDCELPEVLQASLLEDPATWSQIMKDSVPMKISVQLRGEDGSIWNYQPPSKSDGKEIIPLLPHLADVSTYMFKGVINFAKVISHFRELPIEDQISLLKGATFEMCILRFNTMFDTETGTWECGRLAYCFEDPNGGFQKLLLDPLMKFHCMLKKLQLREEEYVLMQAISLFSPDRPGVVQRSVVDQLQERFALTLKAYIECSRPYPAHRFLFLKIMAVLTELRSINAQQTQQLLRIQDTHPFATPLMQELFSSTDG
# Cytochrome P450 1A2 (Homo sapiens), sequence (P05177 whole entry, looked up): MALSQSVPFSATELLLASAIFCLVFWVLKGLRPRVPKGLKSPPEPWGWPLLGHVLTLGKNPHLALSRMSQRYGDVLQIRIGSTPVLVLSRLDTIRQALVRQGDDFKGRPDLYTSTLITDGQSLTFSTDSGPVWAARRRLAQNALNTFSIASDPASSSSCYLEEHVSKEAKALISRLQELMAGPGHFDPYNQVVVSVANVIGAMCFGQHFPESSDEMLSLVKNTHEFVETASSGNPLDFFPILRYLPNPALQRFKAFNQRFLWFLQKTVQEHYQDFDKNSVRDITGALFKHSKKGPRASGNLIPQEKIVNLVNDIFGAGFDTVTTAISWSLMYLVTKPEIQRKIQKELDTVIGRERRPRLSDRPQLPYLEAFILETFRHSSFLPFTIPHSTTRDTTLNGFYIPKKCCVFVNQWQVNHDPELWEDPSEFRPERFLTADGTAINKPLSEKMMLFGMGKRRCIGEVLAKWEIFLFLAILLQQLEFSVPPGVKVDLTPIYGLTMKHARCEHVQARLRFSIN
# Cytochrome P450 2D6 (Homo sapiens), sequence (P10635 whole entry, looked up): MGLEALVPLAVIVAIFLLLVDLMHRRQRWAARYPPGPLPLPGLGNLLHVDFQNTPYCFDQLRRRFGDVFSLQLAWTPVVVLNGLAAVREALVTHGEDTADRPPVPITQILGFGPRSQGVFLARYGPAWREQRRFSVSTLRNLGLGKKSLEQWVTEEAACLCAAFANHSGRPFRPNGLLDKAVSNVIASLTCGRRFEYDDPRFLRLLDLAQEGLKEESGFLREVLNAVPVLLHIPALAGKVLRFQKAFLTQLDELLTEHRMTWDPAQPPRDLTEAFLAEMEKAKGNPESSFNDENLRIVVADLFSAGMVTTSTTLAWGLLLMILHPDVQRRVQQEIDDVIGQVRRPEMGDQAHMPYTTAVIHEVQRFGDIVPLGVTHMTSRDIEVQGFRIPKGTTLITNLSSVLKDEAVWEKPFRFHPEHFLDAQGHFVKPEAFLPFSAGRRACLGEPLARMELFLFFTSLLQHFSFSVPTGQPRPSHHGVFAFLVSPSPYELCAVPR
# Cytochrome P450 2C19 (Homo sapiens), sequence (P33261 whole entry, looked up): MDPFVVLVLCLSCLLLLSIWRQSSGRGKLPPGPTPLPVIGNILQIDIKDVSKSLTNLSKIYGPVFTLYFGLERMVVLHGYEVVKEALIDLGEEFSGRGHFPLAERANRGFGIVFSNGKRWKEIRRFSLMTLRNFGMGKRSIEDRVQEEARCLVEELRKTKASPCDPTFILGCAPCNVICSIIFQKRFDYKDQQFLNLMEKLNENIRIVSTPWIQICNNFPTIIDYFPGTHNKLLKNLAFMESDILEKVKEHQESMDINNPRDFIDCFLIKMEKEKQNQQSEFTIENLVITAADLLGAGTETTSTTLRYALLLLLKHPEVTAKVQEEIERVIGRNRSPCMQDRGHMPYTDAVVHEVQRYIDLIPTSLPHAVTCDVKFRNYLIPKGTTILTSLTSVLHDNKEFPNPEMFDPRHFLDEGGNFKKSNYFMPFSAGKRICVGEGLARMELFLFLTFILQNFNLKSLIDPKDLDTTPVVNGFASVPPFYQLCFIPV
# Cytochrome P450 3A4 (Homo sapiens), sequence (P08684 whole entry, looked up): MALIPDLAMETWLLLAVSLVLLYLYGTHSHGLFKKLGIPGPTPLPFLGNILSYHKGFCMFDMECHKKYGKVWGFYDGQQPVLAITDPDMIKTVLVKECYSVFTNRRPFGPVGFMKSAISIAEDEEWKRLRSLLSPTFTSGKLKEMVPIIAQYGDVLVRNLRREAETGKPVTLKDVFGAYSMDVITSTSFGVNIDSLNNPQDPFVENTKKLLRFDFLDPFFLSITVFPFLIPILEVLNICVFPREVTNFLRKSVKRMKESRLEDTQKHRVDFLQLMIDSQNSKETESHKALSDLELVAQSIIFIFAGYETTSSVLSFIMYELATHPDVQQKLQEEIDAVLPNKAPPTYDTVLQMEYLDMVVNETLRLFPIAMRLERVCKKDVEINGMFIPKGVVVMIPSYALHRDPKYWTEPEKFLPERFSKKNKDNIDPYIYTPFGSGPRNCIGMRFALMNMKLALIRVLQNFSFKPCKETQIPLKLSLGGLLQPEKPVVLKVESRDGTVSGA
# Nuclear receptor subfamily 1 group I member 2 (Homo sapiens), sequence (O75469 whole entry, looked up): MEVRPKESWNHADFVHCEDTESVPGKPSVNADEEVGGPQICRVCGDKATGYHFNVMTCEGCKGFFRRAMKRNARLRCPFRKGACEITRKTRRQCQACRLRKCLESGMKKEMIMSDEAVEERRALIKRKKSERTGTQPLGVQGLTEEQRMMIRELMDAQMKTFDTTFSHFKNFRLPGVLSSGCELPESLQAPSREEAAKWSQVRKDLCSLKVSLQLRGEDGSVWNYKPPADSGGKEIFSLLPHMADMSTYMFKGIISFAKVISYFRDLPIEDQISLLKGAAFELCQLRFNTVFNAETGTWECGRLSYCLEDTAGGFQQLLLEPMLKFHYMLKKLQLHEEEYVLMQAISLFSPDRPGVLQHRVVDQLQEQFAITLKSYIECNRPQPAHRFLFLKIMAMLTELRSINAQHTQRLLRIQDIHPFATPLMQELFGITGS
smiles,measurement,setting,value
Cc1ccc2c(c1)c1c3n2CCNC3CCC1 (centres undefined),max activation,[1],-0.806%
same,Potency,[2],inactive
CCCCCCCCCCCCCCCC(=O)NCCO,Potency,[2],inactive
CCOC(=O)CC#N,Potency,[3],inactive
same,Potency,[4],39.5 µM (active)
same,Potency,[2],inactive
same,Potency,[5],inactive
CC(C)(c1ccc(Oc2ccc3c(c2)C(=O)OC3=O)cc1)c1ccc(Oc2ccc3c(c2)C(=O)OC3=O)cc1,Potency,[6],39.7 µM (active)
same,Potency,[4],inactive
same,Potency,[7],inactive
same,Potency,[8],70.6 µM (active)
same,Potency,[2],inactive
same,Potency,[5],inactive
COc1ccc(NS(=O)(=O)c2ccc(N)cc2)nn1,Potency,[2],inactive
Cc1cccc(Nc2ccncc2S(=O)(=O)NC(=O)NC(C)C)c1,max activation,[1],-0.7%
same,Potency,[9],inactive
same,Potency,[6],inactive
same,Potency,[4],inactive
same,Potency,[7],13.8 µM (active)
same,Potency,[8],inactive
same,Potency,[2],inactive
C=CC(C)(O)CC/C=C(\C)CC (centres undefined),Potency,[6],inactive
same,Potency,[4],40 µM (active)
same,Potency,[2],inactive
same,Potency,[5],22.5 µM (active)
C[C@@H]1C[C@H]2[C@@H]3C[C@H](F)C4=CC(=O)C=C[C@]4(C)[C@@]3(F)[C@@H](O)C[C@]2(C)[C@@]1(O)C(=O)CO,Potency,[1],1.41 µM (active)
C=COCCOCCOC=C,Potency,[3],inactive
same,Potency,[4],inactive
same,Potency,[7],inactive
same,Potency,[5],inactive
Cc1cc(O)c2c(c1)C(=O)c1cccc(O)c1C2=O,Potency,[6],inactive
same,Potency,[4],inactive
same,Potency,[7],inactive
same,Potency,[8],15.5 µM (active)
same,Potency,[5],inactive
Oc1ccccc1Cc1ccccc1O,Potency,[3],61.1 µM (active)
same,Potency,[4],10 µM (active)
same,Potency,[7],39.9 µM (active)
same,Potency,[2],inactive
O=CO,"activity change, negative = inhibition",[2],-0.636% [at 6.97 µM]
C[C@H]1O[C@H](O[C@H]2[C@H](O)[C@@H](O)[C@@H](O[C@H]3[C@H](O)[C@@H](O)[C@H](O)O[C@@H]3CO)O[C@@H]2CO)[C@H](O)[C@@H](O)[C@@H]1N[C@H]1C=C(CO)[C@@H](O)[C@H](O)[C@H]1O,max activation,[1],-1.07%
same,Potency,[6],inactive
same,Potency,[4],inactive
same,Potency,[7],inactive
same,Potency,[8],inactive
same,Potency,[2],inactive
same,Potency,[5],inactive
CCOC(=O)CC(CC(=O)OCC)(OC(C)=O)C(=O)OCC,Potency,[6],inactive
same,Potency,[4],12.6 µM (active)
same,Potency,[7],28.3 µM (active)
same,Potency,[5],inactive
CC(=O)OC(C(=O)c1ccccc1)c1ccccc1 (centres undefined),Potency,[6],35.7 µM (active)
same,Potency,[4],8.98 µM (active)
same,Potency,[7],31.9 µM (active)
same,Potency,[8],40.1 µM (active)
same,Potency,[2],inactive
F[Si-2](F)(F)(F)(F)F,max activation,[1],-2.73%
same,outcome,[10],inactive
same,Potency,[9],inactive
same,Potency,[6],inactive
same,Potency,[4],inactive
same,Potency,[7],inactive
same,Potency,[8],inactive
same,Potency,[2],inactive
same,Potency,[5],inactive
c1ccc(CNc2ncnc3nc[nH]c23)cc1,Potency,[2],inactive
CCCO,Potency,[3],inactive
same,Potency,[7],inactive
same,Potency,[8],inactive
same,Potency,[2],inactive
same,Potency,[5],inactive
CCCCCCCCCOCC1CO1 (centres undefined),Potency,[4],52.2 µM (active)
same,Potency,[7],82.8 µM (active)
same,Potency,[2],inactive
